# PubChem BioAssay (Tox21)
# Values without a mark were called inactive. The source made the active and inactive calls. Calls come from the whole dose curve; as a rule, active = well fitted curve in the direction sought with a large enough effect in the repeat runs; inconclusive = weak or mixed curves; inactive = flat fitted curve, though single readings scatter.
# Assay: qHTS assay to test for compound auto fluorescence at 590 nm (red) in HepG2 cell free culture (AID 720684)
# Conditions: cell-free medium autofluorescence, red 540/590 nm; series mostly up to 91.3 µM
# Source text: U.S. Tox21 Program National Center for Advancing Translational Sciences [NCATS] NIH Chemical Genomics Center [NCGC] U.S. Environmental Protection Agency [EPA] National Institutes of Environmental Health Sciences [NIEHS] National Toxicology Program [NTP] U.S. Food and Drug Administration [FDA] Tox21 Assay Overview: Compound auto fluorescence often interferes with screening of the compound library against various biological targets and signaling pathways. Some of these compounds may have fluorophoric properties. Such properties may interfere with the assay outputs resulting in false positives and/or negatives. To decrease such complications and ensure the compound activities are relevant in terms of biological response, the Tox21 10K compound library was screened for auto fluorescence. From the fluorophores used as reporter signals in our screening assays, the auto fluorescence equivalencies of compounds against three fluorophores have been evaluated: Triamterene, Fluorescein and Rose Bengal sodium for blue, green and red fluorescence, respectively. The fluorescence intensities were measured using Excitation/Emission wavelengths at 405/460nm, 485/535nm and 540/590nm for blue, green and red labels, respectively. This assay includes the red fluorescence data.
# Tox21 Assay Protocol Summary: 5 uL of culture medium (MEM containing 10% FBS) per well was dispensed into black wall/clear bottom 1536-well plates using a Multidrop Combi Dispenser (ThermoFisher Scientific, Waltham, MA). After 23 nL compound or DMSO vehicle was transferred into assay plate by a pintool work station (Kalypsys, San Diego, CA), fluorescence intensities in the assay plates were measured by an Envision (PerkinElmer, Shelton, CT) plate reader using three labels for measuring blue, green and red fluorescence at […] 460, 535 and 590nm respectively.
# % is set by controls: 0 for no effect and ±100 for the full control effect.
SMILES,outcome,"fluorescence, % of Rose Bengal"
CC(C)(C)c1cc(O)ccc1O,inactive,
N#CN,inactive,
Cc1cc(OC(=O)N(C)C)nn1C(=O)N(C)C,inactive,
CCOP(=O)(CN(CCO)CCO)OCC,inactive,
CN1COCN(Cc2cnc(Cl)s2)/C1=N\[N+](=O)[O-],inactive,
C#CC(C)(C)O,inactive,
Clc1cc2c(cc1Cl)Oc1cc(Cl)c(Cl)cc1O2,,-0.248% [at 0.37 µM]
ClC1=C(Cl)C2(Cl)C(CBr)CC1(Cl)C2(Cl)Cl (stereo not given),inactive,
CCOC(=O)CC(SP(=S)(OC)OC)C(=O)OCC (stereo not given),inactive,
NC(=O)CS(=O)C(c1ccccc1)c1ccccc1 (stereo not given),inactive,
CCC(C)(C#N)N=NC(C)(C#N)CC (stereo not given),inactive,
Brc1c(Br)c(Br)c(Br)c(Br)c1Br,,0.0791% [at 3.72 µM]
CCC1(c2ccccc2)CCC(=O)NC1=O (stereo not given),inactive,
COC1=CC(=O)O[C@@H](/C=C/c2ccccc2)C1,inactive,
C=CC(=O)OCCN(C)C,inactive,
CCOC(=O)c1ncn2c1CN(C)C(=O)c1c(I)cccc1-2,inactive,
CN(C)CCc1c[nH]c2cccc(OP(=O)(O)O)c12,inactive,
NNC(N)=O,inactive,
CC(C)[C@]12CC(=O)[C@H](C)[C@H]1C2,inactive,
COc1ccc(C=O)cc1O,inactive,

SMILES,outcome,"fluorescence, % of Rose Bengal"
O=C(O)CBr,inactive,
ClCOCCl,inactive,
ClCCCCCCCl,inactive,
CC(Cc1ccccc1)NCCn1cnc2c1c(=O)n(C)c(=O)n2C (stereo not given),inactive,
CC(C)(C1CCC(O)CC1)C1CCC(O)CC1 (stereo not given),inactive,
CCCCOC(C)=O,inactive,
COc1ccc2c(C(=O)c3ccc(Cl)cc3)c(C)n(CC(=O)O)c2c1,inactive,
CNC(=O)Oc1ccccc1C(C)C,inactive,
O=C(NC(O)C(Cl)(Cl)Cl)NC(O)C(Cl)(Cl)Cl (stereo not given),inactive,
C/C(=N\NC(=O)Nc1cc(F)cc(F)c1)c1ncccc1C(=O)O,inactive,
CCN[C@@H](C)Cc1cccc(C(F)(F)F)c1,inactive,
CCN(CC)C1CCCCC1,inactive,
C[C@H](N)C(=O)c1ccccc1,inactive,
CC(=NC#N)N(C)Cc1ccc(Cl)nc1,inactive,
CCCCCCCC(=O)Cl,inactive,
Cl/C=C/CCl,inactive,
CCc1cc(OC)c(C[C@H](C)N)cc1OC,inactive,
O=C(O)C(F)(F)C(F)(F)C(F)(F)C(F)(F)C(F)(F)C(F)(F)F,inactive,
NCC1(CC(=O)O)CCCCC1,,0.0064% [at 18.6 µM]
C=CC=O,inactive,
